Source: PubChem
GSH fluor – GSH bead compound fluorescence profile. GSH beads flow cytometry, compound fluorescence 488/530 nm; hits give high values. fluorescence (KMESF) at 10 µM. hit rate 0.25% among 190,000; in the data active means fluorescence above about 89;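 further: glutathione beads carrying GST-tagged Bcl family fusion proteins plus one bare bead set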
RGS8-Gao reg – modulates binding of RGS8 to human Galphao; P09471; multiplexed bead flow cytometry; actives lie on both sides; response (percent of control binding), % at 10 µM; hit rate 0.34% among 220,000; AID 1423; in the data active means response below about 60% or above about 140%; inactive means in between;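 further: Galphao activated as the GDP aluminium fluoride complex binding bead-coupled RGS8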
RGS16-Gao – RGS16-Galphao interaction regulator (human). O15492+P09471. bead-based flow cytometry RGS16-Galphao binding, fluorescence; actives lie on both sides. binding response (% of control), % at 10 µM. hit rate 0.38% among 220,000;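 further: Galphao activated by GDP with aluminum fluoride before binding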
Avidin fluor – avidin bead compound fluorescence profile | Avidin beads, compound fluorescence 488/530 nm, flow cytometry; hits give high values | fluorescence (KMESF) at 10 µM | hit rate 0.38% among 220,000; in the data active means fluorescence above about 47
RGS4-Gao reg – human RGS4-Galphao interaction regulation; hit rate 0.33% among 220,000; binding response (% of control), % at 10 µM; P09471; AID 1415; Multiplexed bead flow cytometry, RGS4-Galphao binding; actives lie on both sides; in the data active means binding response below about 49% or above about 150%; inactive means in between;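 further: fluorescent Galphao activated with aluminum fluoride binding bead-coupled RGS4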
RGS7-Gao – human RGS7-Galphao interaction regulation | P09471 | Multiplexed bead flow cytometry, RGS7-Galphao binding; actives lie on both sides | binding response (% of control), % at 10 µM | hit rate 0.35% among 220,000; in the data active means binding response below about 49% or above about 150%; inconclusive means no clear call, values can overlap the other calls; inactive means in between;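 further: fluorescent Galphao held in activated GDP-AlF4 state binding bead-coupled RGS7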
RGS4-Gao HTS – RGS4-Galphao interaction regulator (human). multiplexed bead flow cytometry, RGS–Galpha-o binding. shares compounds with RGS16-Gao. RGS4–Galpha-o binding response, % at 10 µM. hit rate 99% among 1,600. AID 1504;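 further: fluorescently labeled Galpha-o bound to GDP with aluminium fluoride binding biotinylated RGS beads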
Biotin-avidin – biotin-avidin bead binding disruption counter-screen. inhibition, % at 10 µM. 1,700 tested, under 10 active. streptavidin beads, fluorescein-biotin binding, flow cytometry. shares compounds with RGS16-Gao;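 active means inhibition above 50%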;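 further: median green fluorescence of gated singlet beads compared with DMSO control wells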
RGS8-Gao confirm – RGS8-Galphao interaction regulation, single point confirmation. shares compounds with RGS16-Gao. bead-based flow cytometry RGS8-Galphao binding, fluorescence; actives lie on both sides. binding response (% of control), % at 10 µM. hit rate 3% among 1,700. AID 1836; in the data active means binding response below about 72% or above about 130%; inactive means in between;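 further: Galphao activated as GDP AlF4 complex before binding bead RGS8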
RGS7-Gao single – RGS7-Galphao interaction regulation, single point confirmation; response (percent of control binding), % at 10 µM; AID 1837; bead-based flow cytometry RGS7-Galphao binding; actives lie on both sides; hit rate 7.8% among 1,700; shares compounds with RGS16-Gao; in the data active means response below about 75% or above about 130%; inactive means in between;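 further: fluorescent Galphao activated with GDP and aluminum fluoride binding bead-coupled RGS7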
RGS16-Gao single – RGS16-Galphao interaction regulation, single point confirmation. shares compounds with RGS16-Gao. bead-based flow cytometry, RGS16-Galphao binding; actives lie on both sides. response (% of control binding), % at 10 µM. hit rate 4% among 1,700. AID 1838; in the data active means response below about 74% or above about 130%; inactive means in between;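 further: Galphao activated as the GDP aluminium fluoride complex binding bead-coupled RGS16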
RGS4-Gao single – confirmation of regulators of human RGS4-Galphao interaction; hit rate 4% among 1,700; RGS4-Galphao binding, multiplexed bead flow cytometry; actives lie on both sides; shares compounds with RGS16-Gao; binding response (% of control), % at 10 µM; AID 1840; in the data active means binding response below about 74% or above about 130%; inactive means in between
RGS19-Gao single – RGS19-Galphao interaction regulation, single point confirmation. shares compounds with RGS16-Gao. response (percent of control binding), % at 10 µM. hit rate 5% among 1,700. bead-based flow cytometry RGS19-Galphao binding; actives lie on both sides; in the data active means response below about 50% or above about 160%; inactive means in between
Target sequence (P09471 whole entry, looked up): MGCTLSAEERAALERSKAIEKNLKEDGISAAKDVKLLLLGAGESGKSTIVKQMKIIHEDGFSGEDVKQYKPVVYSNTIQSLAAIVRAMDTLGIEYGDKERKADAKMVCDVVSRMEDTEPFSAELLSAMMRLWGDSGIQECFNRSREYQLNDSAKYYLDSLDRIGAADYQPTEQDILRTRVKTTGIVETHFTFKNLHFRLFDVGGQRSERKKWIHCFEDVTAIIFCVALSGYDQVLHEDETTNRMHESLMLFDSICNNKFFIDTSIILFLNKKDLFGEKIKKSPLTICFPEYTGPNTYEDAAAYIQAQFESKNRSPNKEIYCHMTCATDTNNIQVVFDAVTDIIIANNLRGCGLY
Target sequence (P49795 whole entry, looked up): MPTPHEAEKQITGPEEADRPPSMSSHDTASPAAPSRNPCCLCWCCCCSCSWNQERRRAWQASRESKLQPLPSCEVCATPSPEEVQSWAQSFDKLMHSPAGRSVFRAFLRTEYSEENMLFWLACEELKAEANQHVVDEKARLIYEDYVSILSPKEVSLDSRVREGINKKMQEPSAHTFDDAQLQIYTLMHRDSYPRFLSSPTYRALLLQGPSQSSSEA
Of the large screens only hits and unclear results are named; the others gave an inactive call (follow-up assays come after a bar, where shown); [ ] = dose if it differs, or a comment. Hits are enriched below; roughly 1.2% of the tested compounds scored in any of these assays. Unless noted, how the calls were made is not given here.

CCN(CC)c1ccc(NC(=O)c2cccc(F)c2)c(C)c1	RGS8-Gao reg 53.1, RGS4-Gao reg 44.7, RGS7-Gao 40.3 | Biotin-avidin inactive | RGS8-Gao confirm inactive | RGS7-Gao single inactive | RGS16-Gao single inactive | RGS4-Gao single inactive | RGS19-Gao single inactive
Cc1cc2cc(CCNC(=O)c3cccc([N+](=O)[O-])c3)c(=O)[nH]c2cc1C	RGS4-Gao reg 35.3, RGS7-Gao 36.5 | Biotin-avidin inactive | RGS8-Gao confirm inactive | RGS7-Gao single inactive | RGS16-Gao single inactive | RGS4-Gao single inactive | RGS19-Gao single inactive
O=C1OCC2OC(O)C(O)C(O)C2OC(=O)c2cc(O)c(O)c(O)c2-c2c(O)c(O)c3oc(=O)c4c(c(O)c(O)c5oc(=O)c2c3c54)-c2c1cc(O)c(O)c2O (stereo not drawn)	RGS8-Gao reg 36, RGS4-Gao reg 48, RGS7-Gao inconclusive (no result: GSH fluor) | Biotin-avidin inactive | RGS8-Gao confirm 37 | RGS7-Gao single 32 | RGS16-Gao single inactive | RGS4-Gao single 47 | RGS19-Gao single inactive
Cc1noc(C)c1CSc1nnc2sc3ccccc3n12	none
Cc1ccc(OCC(=O)N2CCCc3ccccc32)cc1	GSH fluor 140
CN(C)N1C(=O)CC(N2CCCCC2)C1=O (stereo not drawn)	none
O=C(CSc1nnc(-c2cnccn2)n1Cc1ccco1)c1ccc2ccccc2c1	RGS8-Gao reg 21.5, RGS16-Gao 19.0, RGS4-Gao reg 29.2, RGS7-Gao 25.3 | Biotin-avidin inactive | RGS8-Gao confirm inactive | RGS7-Gao single inactive | RGS16-Gao single inactive | RGS4-Gao single inactive | RGS19-Gao single inactive
Cc1cccc(N2CN(Cc3cccnc3)CNC2=S)c1	none
COc1ccccc1-c1nn2c(-c3ccco3)nnc2s1	none
COc1ccc([N+](=O)[O-])cc1NC(=O)/C=C/C(=O)O	RGS16-Gao 13 | RGS4-Gao HTS 91 | Biotin-avidin inactive | RGS8-Gao confirm inactive | RGS7-Gao single inactive | RGS16-Gao single inactive | RGS4-Gao single inactive | RGS19-Gao single inactive
CCOC(=O)CNC(=O)CSc1nnc(SCC(=O)NCC(=O)OCC)s1	none
N#CC1=C(N)Oc2n[nH]c(-c3cccs3)c2C1c1ccccc1C(=O)O (stereo not drawn)	none
Cc1cc(C)cc(N(CC(=O)NCCSCc2ccccc2)S(C)(=O)=O)c1	Avidin fluor 77, RGS7-Gao 180.1[activator] | RGS4-Gao HTS 118.5 | Biotin-avidin inactive | RGS8-Gao confirm inactive | RGS7-Gao single 47.0 | RGS16-Gao single inactive | RGS4-Gao single 60.2 | RGS19-Gao single 48.5
CCN(CC)S(=O)(=O)c1ccc(NC(=O)C(OC)c2ccccc2)cc1 (stereo not drawn)	none (no result: RGS8-Gao reg, RGS16-Gao, Avidin fluor, RGS4-Gao reg, RGS7-Gao) | Biotin-avidin inactive | RGS8-Gao confirm inactive | RGS7-Gao single inactive | RGS16-Gao single inactive | RGS4-Gao single inactive | RGS19-Gao single inactive
